Measured values from the supplement of paper PMC8728848.
Shown is part of a subset that was picked to be rich in the strongest signals.

Key:
Test in all cases: glycan array binding signal (z-score within array); higher = stronger binding
Conditions in all cases: glycan notation: IUPAC condensed, linker removed
Fuc(a1-2)Gal = target: Fuc(a1-2)Gal
Procedure, shortened: (§1)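 Columns mapping to the same glycan were averaged after glycan names were converted to IUPAC-condensed notation. The data come from 3228 arrays in the Consortium for Functional Glycomics database, limited to those with an available protein sequence. Binding is reported as a within-array Z-score averaged across arrays of one protein sequence and across linkers.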

[1] = target: Fuc(a1-2)Gal(b1-3)GlcNAc(b1-2)Man(a1-3)[Fuc(a1-2)Gal(b1-3)GlcNAc(b1-2)Man(a1-6)]Man(b1-4)GlcNAc(b1-4)[Fuc(a1-6)]GlcNAc
Procedure, shortened: as §1

[2] = target: Fuc(a1-2)Gal(b1-3)[Fuc(a1-4)]GlcNAc
Procedure, shortened: as §1

Fuc(a1-2)Gal(b1-4)Glc = target: Fuc(a1-2)Gal(b1-4)Glc
Procedure, shortened: as §1

[3] = target: Fuc(a1-2)Gal(b1-4)[Fuc(a1-3)]GlcNAc(b1-2)[Fuc(a1-2)Gal(b1-4)[Fuc(a1-3)]GlcNAc(b1-4)]Man(a1-3)[Fuc(a1-2)Gal(b1-4)[Fuc(a1-3)]GlcNAc(b1-2)Man(a1-6)]Man(b1-4)GlcNAc(b1-4)GlcNAc
Procedure, shortened: as §1

[4] = target: Fuc(a1-2)[Gal(a1-4)]Gal(b1-4)GlcNAc
Procedure, shortened: as §1

[5] = target: Fuc(a1-3)[Gal(b1-4)]GlcNAc(b1-2)Man(a1-3)[Fuc(a1-3)[Gal(b1-4)]GlcNAc(b1-2)Man(a1-6)]Man(b1-4)GlcNAc(b1-4)[Fuc(a1-6)]GlcNAc
Procedure, shortened: as §1

[6] = target: Fuc(a1-3)[Gal(b1-4)]GlcNAc6S
Procedure, shortened: as §1

[7] = target: Fuc(a1-3)[GalNAc(b1-4)]GlcNAc
Procedure, shortened: as §1

[8] = target: Gal(a1-3)Gal(b1-3)GlcNAc(b1-2)Man(a1-3)[Gal(a1-3)Gal(b1-3)GlcNAc(b1-2)Man(a1-6)]Man(b1-4)GlcNAc(b1-4)GlcNAc
Procedure, shortened: as §1

[9] = target: Gal(a1-3)Gal(b1-4)GlcNAc(b1-6)GalNAc
Procedure, shortened: as §1

Gal(a1-4)Gal(b1-4)Glc = target: Gal(a1-4)Gal(b1-4)Glc
Procedure, shortened: as §1

[10] = target: Gal(a1-4)Gal(b1-4)GlcNAc(b1-2)Man(a1-3)[Gal(a1-4)Gal(b1-4)GlcNAc(b1-2)Man(a1-6)]Man(b1-4)GlcNAc(b1-4)GlcNAc
Procedure, shortened: as §1

Gal(b1-3)GalNAc = target: Gal(b1-3)GalNAc
Procedure, shortened: as §1

[11] = target: Gal(b1-3)GalNAc(a1-3)[Fuc(a1-2)]Gal(b1-4)Glc
Procedure, shortened: as §1

[12] = target: Gal(b1-3)GalNAc(a1-3)[Fuc(a1-2)]Gal(b1-4)GlcNAc
Procedure, shortened: as §1

[13] = target: Gal(b1-3)GalNAc(b1-4)Gal(b1-4)Glc
Procedure, shortened: as §1

[14] = target: Gal(b1-3)GlcNAc(b1-2)Man(a1-3)[GlcNAc(b1-4)][Gal(b1-3)GlcNAc(b1-2)Man(a1-6)]Man(b1-4)GlcNAc(b1-4)GlcNAc
Procedure, shortened: as §1

[15] = target: Gal(b1-3)[Fuc(a1-4)]GlcNAc(b1-2)Man(a1-3)[Gal(b1-3)[Fuc(a1-4)]GlcNAc(b1-2)Man(a1-6)]Man(b1-4)GlcNAc(b1-4)[Fuc(a1-6)]GlcNAc
Procedure, shortened: as §1

Gal(b1-4)GlcNAc(b1-2)Man = target: Gal(b1-4)GlcNAc(b1-2)Man
Procedure, shortened: as §1

[16] = target: Gal(b1-4)GlcNAc(b1-2)Man(a1-3)[Man(a1-6)]Man(b1-4)GlcNAc(b1-4)GlcNAc
Procedure, shortened: as §1

[17] = target: Gal(b1-4)GlcNAc(b1-2)[Gal(b1-4)GlcNAc(b1-4)]Man(a1-3)[Gal(b1-4)GlcNAc(b1-2)Man(a1-6)]Man(b1-4)GlcNAc(b1-4)GlcNAc
Procedure, shortened: as §1

[18] = target: Gal(b1-4)GlcNAc(b1-3)Gal(b1-4)Glc
Procedure, shortened: as §1

Gal6S(b1-3)GlcNAc6S = target: Gal6S(b1-3)GlcNAc6S
Procedure, shortened: as §1

Gal6S(b1-4)GlcNAc6S = target: Gal6S(b1-4)GlcNAc6S
Procedure, shortened: as §1

[19] = target: GalNAc(b1-4)GlcNAc(b1-2)Man(a1-3)[GalNAc(b1-4)GlcNAc(b1-2)Man(a1-6)]Man(b1-4)GlcNAc(b1-4)GlcNAc
Procedure, shortened: as §1

[20] = target: GlcNAc(a1-4)Gal(b1-3)GlcNAc
Procedure, shortened: as §1

[21] = target: GlcNAc(a1-4)Gal(b1-4)GlcNAc(b1-3)Gal(b1-4)[Fuc(a1-3)]GlcNAc(b1-3)Gal(b1-4)[Fuc(a1-3)]GlcNAc
Procedure, shortened: as §1

[22] = target: GlcNAc(b1-2)Man(a1-3)[GlcNAc(b1-4)][GlcNAc(b1-2)Man(a1-6)]Man(b1-4)GlcNAc(b1-4)GlcNAc
Procedure, shortened: as §1

[23] = target: GlcNAc(b1-3)Gal(b1-4)GlcNAc
Procedure, shortened: as §1

B1: B1257 (Bifidobacterium sp) (protein)
chain: MKKSIRLVAAIAALAMTAGISACGSSTNGNQAKSDVTAQDVETALTDTSKNVELTVWAYSAKQMEPTVKAFEKKYPHIKINFVNTGAAGDHFTKFQNVVQAQKDIPDVVQMGANKFQQFAVSGALLNFANDSIEKAWSKLYTKTAWAQVHYAGGLYGAPQDATPLANYVRKDILDEHNLQVPESWEDIYNEGIKLHKEDSNKYMGILGSDISFFTNLYRSVGARLWKVNSVDDVELTMNSGKAKEFTEFLQKCLKDGVLEGGTVFTDEFNRSINDGRYATFINENWMGNTYKEQNPSLKGKMVVAAPPSWKGQPYQSSSVGSMMSVSAACPKEKQAAALAFINWLDSDKDAIQSWQDTNNGNFFMAASVYQDDENQRNKKETDGYYANDDVNAVYFDSMDKVNTDWEYLPFMSQVEVVFNDVIVPQMNENGDLVGAMAKAQQELKTYAKDNGFKVTTDAD
With B1 the “glycan array binding signal (z-score)” value (Fuc(a1-2)Gal) was 23.9, the “glycan array binding signal (z-score)” value [1] was 0.153 and the “glycan array binding signal (z-score)” value [2] was -0.158. For the same binder, the “glycan array binding signal (z-score)” value (Fuc(a1-2)Gal(b1-4)Glc) was 3.8, the “glycan array binding signal (z-score)” value [3] was 0.025 and the “glycan array binding signal (z-score)” value [4] was -0.086. The “glycan array binding signal (z-score)” value [5] was 0.166, the “glycan array binding signal (z-score)” value [6] was -0.027 and the “glycan array binding signal (z-score)” value [7] was 0.046. The “glycan array binding signal (z-score)” value [8] was 0.027, the “glycan array binding signal (z-score)” value [9] was -0.213 and the “glycan array binding signal (z-score)” value (Gal(a1-4)Gal(b1-4)Glc) was -0.023. For the same binder, the “glycan array binding signal (z-score)” value [10] was 0.48, the “glycan array binding signal (z-score)” value (Gal(b1-3)GalNAc) was 0.28 and the “glycan array binding signal (z-score)” value [11] was 0.314. For the same binder, the “glycan array binding signal (z-score)” value [12] was -0.014, the “glycan array binding signal (z-score)” value [13] was -0.085 and the “glycan array binding signal (z-score)” value [14] was 0.324. The “glycan array binding signal (z-score)” value [15] was 0.461, the “glycan array binding signal (z-score)” value (Gal(b1-4)GlcNAc(b1-2)Man) was -0.056 and the “glycan array binding signal (z-score)” value [16] was -0.051. The “glycan array binding signal (z-score)” value [17] was -0.081, the “glycan array binding signal (z-score)” value [18] was 0.301 and the “glycan array binding signal (z-score)” value (Gal6S(b1-3)GlcNAc6S) was -0.051. The “glycan array binding signal (z-score)” value (Gal6S(b1-4)GlcNAc6S) was -0.133, the “glycan array binding signal (z-score)” value [19] was 1.83 and the “glycan array binding signal (z-score)” value [20] was -0.103. The “glycan array binding signal (z-score)” value [21] was 0.11, the “glycan array binding signal (z-score)” value [22] was 0.002 and the “glycan array binding signal (z-score)” value [23] was -0.138.
